# Screening data as filed in PubChem BioAssay.
# CYP2C19 inh: blocks human cytochrome P450 2C19 | inhibition, % at 5 µM | actives 21% (n = 96,000) | CYP2C19 Supersomes, luciferin-H EGE luminescence, 30 min | AID 778 | P33261;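 active = CYP2C19 inhibition above a set limit at 5 µM in the primary screen, cut at about 50% in these data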;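 also: plate controls were negative control wells for no effect and 2.5 mM tranylcypromine positive control for full effect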
# Target sequence (P33261 whole entry, looked up): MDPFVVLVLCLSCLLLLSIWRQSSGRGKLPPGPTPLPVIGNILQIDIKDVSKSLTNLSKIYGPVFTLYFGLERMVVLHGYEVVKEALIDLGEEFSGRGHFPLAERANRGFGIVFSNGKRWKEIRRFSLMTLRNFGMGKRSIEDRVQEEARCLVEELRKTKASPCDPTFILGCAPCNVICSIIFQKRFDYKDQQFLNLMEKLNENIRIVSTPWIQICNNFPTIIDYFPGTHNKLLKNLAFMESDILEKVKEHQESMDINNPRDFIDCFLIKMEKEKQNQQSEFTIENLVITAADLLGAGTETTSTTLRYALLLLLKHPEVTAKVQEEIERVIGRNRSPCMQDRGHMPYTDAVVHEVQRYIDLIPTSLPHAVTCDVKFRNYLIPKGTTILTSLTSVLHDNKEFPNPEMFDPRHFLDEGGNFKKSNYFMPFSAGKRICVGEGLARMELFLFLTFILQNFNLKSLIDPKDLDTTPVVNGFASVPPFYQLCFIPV
# CYP2C9 activ: increases human cytochrome P450 2C9 activity; recombinant CYP2C9, luciferin-H conversion, luminescence; stronger effect = higher value; factor 1 = untreated enzyme, 0 = blocked; actives 1.4% (n = 96,000); activation factor at 5 µM; P11712;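 active = activation factor of 2 or more for CYP2C9 at a 5 µM dose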;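 also: 0 = sulfaphenazole-blocked wells and 1 = vehicle-only wells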
# CYP2C9 inh: blocks human cytochrome P450 2C9. inhibition, % at 5 µM. actives 20% (n = 96,000). CYP2C9 Supersomes, luciferin-H conversion, luminescence;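 active = blocking of liver enzyme CYP2C9 beyond about 50% at 5 µM, limit read from the data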
# CYP2C19 act: activators of human cytochrome P450 2C19 | P33261 | recombinant CYP2C19, luciferin-H EGE luminescence; stronger effect = higher value; 0 = fully inhibited enzyme, 1 = untreated enzyme | activation factor at 5 µM | 96,000 tested, under 10 active | AID 1025;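 active = activation factor of at least 2 at 5 µM in the primary screen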;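 also: 0 = wells with 2.5 mM tranylcypromine and 1 = vehicle-only wells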
# PostGolgi ctrl: yeast control strain growth, post-Golgi counter-screen. efflux-deficient yeast background strain, growth absorbance A615, 16 h. actives 5% (n = 98,000). AID 738. inhibition, % at 10 µM
# PostGolgi yeast: growth inhibition of a yeast mutant, post-Golgi transport screen. inhibition, % at 10 µM. post-Golgi transport phenotypic cell assay. actives 0.9% (n = 98,000);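 also: yeast cells grown in 1536-well plates; yeast grown about 18 h at 30C before absorbance read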
# * = called active by the depositor; nt = not tested or not shown. Compounds with a hit are over-represented: about 32% of the library has one in this group of screens. Rule as the data show it, unless noted: active = inhibition above about 30%; inactive = the rest.
SMILES,CYP2C19 inh,CYP2C9 activ,CYP2C9 inh,CYP2C19 act,PostGolgi ctrl,PostGolgi yeast
CCc1nc2sc(C)c(C)c2c(=O)n1CCO,-13,1.1,-14,1.1,-4,-1
CC1CN(C2CCN(C(=O)c3ccccc3)CC2)CC(C)O1 (stereo not drawn),-6,1.1,-8,1.1,8,0
O=C(OCCN1C(=O)CCC1=O)c1ccc(S(=O)(=O)N2CCCCC2)cc1,-3,0.9,8,1,16,1
Cc1ccc(NC(=O)/C=C/c2cccs2)c([N+](=O)[O-])c1,-16,1.1,-8,1.2,-1,14
O=c1oc2ccccc2c(Nc2cccc(O)c2)c1[N+](=O)[O-],91*,0.8,18,0.1,1,-2
COc1cc(CNn2nnnc2N)ccc1OCc1c(Cl)cccc1Cl,62*,0.8,19,0.4,6,8
CCOC(=O)N1CCN(C(=O)CSc2nnc(-c3ccc(C(C)(C)C)cc3)o2)CC1,0,0.8,22,1,5,2
Cc1nn(Cc2c(F)c(F)c(F)c(F)c2F)c(C)c1NC(=O)c1ccc(COc2ccc(F)cc2)o1,40,0.8,17,0.6,28,10
CC(C)N1CC=C2C(C#N)=C(N)C(C#N)(C#N)C(c3ccccc3)C2C1 (stereo not drawn),3,1,4,1,4,0
COc1ccc(-n2c(N)c(C(=O)NCC3CCCO3)c3nc4ccccc4nc32)c(OC)c1 (stereo not drawn),27,0.4,55*,0.7,1,-8
Cc1cc(=O)n2nc(N3CCCC(C(=O)NCc4ccc5c(c4)OCO5)C3)sc2n1 (stereo not drawn),33,0.8,22,0.7,10,-3
CCc1ccc2c(c1)cc(CN(C(=S)Nc1cccc(C)c1)C1CC1)c1nnnn12,1,0.3,68*,1,3,3
O=C(NC1=NCCS1)c1cc2ccccc2o1,26,0.7,28,0.7,-3,-1
COc1ccc(-c2cc(N)n(S(=O)(=O)c3ccc(F)cc3)n2)cc1OC,70*,0,95*,0.3,9,-4
O=C(c1ccc2snnc2c1)N1CCN(c2ccccn2)CC1,71*,0.9,9,0.3,4,3
Cc1cccc(Oc2ccc(N)cc2)c1,84*,0.7,29,0.2,6,1
Cc1ccc(NCCc2ccc(C)nc2)cc1,96*,0.8,22,0,3,0
CCCCCc1nc2c(C#N)c(-c3ccc(Cl)cc3)ccn2n1,12,0.4,58*,0.9,34*,-2
CCOc1cc(/C=N/N=C(\N)c2nonc2N)cc(Br)c1OCc1cccc2ccccc12,3,1,1,1,-2,17
Cc1nc2sc(C(c3ccco3)N3CCN(c4ccccc4F)CC3)c(O)n2n1 (stereo not drawn),92*,0.3,69*,0.1,nt,nt
CCc1nnc(SCc2ccc(CSc3nnc(CC)n3N)cc2)n1N,-15,1.2,-18,1.2,3,-5
COc1ccc(C2N(S(=O)(=O)c3ccccc3)CCN2S(=O)(=O)c2ccc(C)cc2)cc1 (stereo not drawn),86*,0.4,65*,0.1,25,1
O=C(Nc1ccncc1)C1c2ccccc2Oc2ccccc21,97*,0,98*,0,-10,20
COc1ccc(-c2nnc(SCC(=O)NCc3cccs3)n2CC(C)C)cc1,51*,0.3,65*,0.5,1,-1
Cc1ccc(NC(=O)C(C)N2C(=O)C3C4CC(C(Br)C4Br)C3C2=O)cc1 (stereo not drawn),47,0.7,29,0.5,11,5
SMILES,CYP2C19 inh,CYP2C9 activ,CYP2C9 inh,CYP2C19 act,PostGolgi ctrl,PostGolgi yeast
CCOCCCNC(=O)C1c2ccccc2C(=O)N2CCc3ccccc3C12 (stereo not drawn),-5,0.9,15,1.1,2,-1
CN(C(=O)c1ccncc1)c1nnc(-c2ccncc2)s1,96*,0.1,94*,0,4,-5
O=C(OCCN1CCN(c2ncc(C(F)(F)F)cc2Cl)CC1)c1ccc(Cl)cc1,14,0.3,67*,0.9,31*,16
Nc1ccc2oc(-c3cccs3)nc2c1,6,0.9,10,0.9,-4,24
CCC(Sc1nnc(C)s1)C(=O)Nc1nccs1 (stereo not drawn),35,0.8,25,0.6,-6,9
O=C(O)CSCC(=O)Nc1cccc2ccccc12,-21,1.1,-7,1.2,2,-2
COc1ccc(CNC(=O)c2noc3c2CCCCC3)cc1,42,0.7,32,0.6,6,-4
CCOC(=O)c1c(NC=O)sc2c1CCC2,-7,1.4,-38,1.1,8,-3
O=C(c1ccco1)N1CCN=C1SCc1cccc(F)c1,32,0.8,20,0.7,13,-2
COc1ccc(CCNC(=O)CN(C)S(=O)(=O)c2cccc3nsnc23)cc1OC,9,0.6,43,0.9,2,-2
CCCN1C(=O)SC(CC(=O)Nc2ccc(Br)cc2)C1=O (stereo not drawn),70*,0.5,52*,0.3,12,11
Cc1cc(NC(=O)CSc2nnc3c(C)cc4c(C)ccc(C)c4n23)no1,-7,1.1,-8,1.1,3,-5
COc1ccc2cc(CN(CC3CCCO3)S(=O)(=O)c3ccccc3)c(=O)[nH]c2c1 (stereo not drawn),-17,0.1,86*,1.2,4,-8
CCOc1ccccc1N1CCN(C(=O)c2cc[n+]([O-])cc2)CC1,80*,1.1,-6,0.2,10,-4
CC1CCCN(Cc2c(O)ccc3c(=O)c(-c4nc5ccccc5s4)c(N)oc23)C1 (stereo not drawn),26,0.8,20,0.7,17,3
Cc1ccc(S(=O)(=O)N2Cc3ccccc3CC2C(=O)Nn2cnnc2)cc1 (stereo not drawn),55*,0.6,35,0.5,3,3
Cc1onc(-c2ccccc2Cl)c1C(=O)N1CCc2ccccc2C1,54*,0.5,46,0.5,13,17
CCc1ccccc1NC(=O)CC(O)(C(=O)OC)C(F)(F)F (stereo not drawn),48,0.8,23,0.5,-6,3
COc1ccc(CCNC(=O)C2CCCN(S(=O)(=O)c3cnc[nH]3)C2)cc1OC (stereo not drawn),73*,0.3,71*,0.3,-5,8
CC1(c2cc([N+](=O)[O-])cc([N+](=O)[O-])c2)CC(C)(C)N(C(=O)c2ccccc2)c2ccccc21 (stereo not drawn),-8,0.9,10,1.1,21,2
COc1ccc(-c2nnc(NC(=O)c3cc(Cl)ccc3Cl)o2)cc1,7,0.9,8,0.9,16,13
O=C(O)c1ccccc1C(=O)N1CCN(c2ccccc2)CC1,-6,1,2,1.1,1,-5
Cc1sc(NC(=O)C(C)C)c(C(=O)Nc2ccccc2)c1C,48,0.7,26,0.5,10,-3
